Values joined by “and” are separate entries in the source; they are usually repeats but may differ in a detail not shown here. Identical values can stand only once. This is part of a sample that, as a whole, favours compounds with a hit. Of some 79,000 tested, about 15% had one in any assay. Unmarked numbers belong to inactive results. Active and inactive are the calls of the source. Cut-off read from the data, not from the text of the source: active = growth inhibition above about 70%; inactive = the rest.

Test [1] in a line: NCI Yeast Anticancer Drug Screen. Data for the rad50 strain (AID 155).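 Note: 0% = growth of vehicle-only cultures of the same strain.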 The note with it: S. cerevisiae rad50 strain growth inhibition; at 50.0 µM; active compounds read high. In short, it runs like this:
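DNA repair mutant yeast, compound exposure, growth read-out; inhibition is taken relative to vehicle.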

The nature of test [2]: NCI Yeast Anticancer Drug Screen. Data for the mec2-1 strain (AID 157). The note with it: S. cerevisiae mec2-1 strain, at 50.0 µM, active compounds read high. In short, it runs like this: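 mec2-1 yeast strain, carrying an alteration in DNA damage repair or cell cycle control, was exposed to compounds; growth inhibition was measured relative to vehicle-treated controls.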
Test [3] in a line: NCI Yeast Anticancer Drug Screen. Data for the sgs1 mgt1 strain (AID 161).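 Note: 0% = growth of cultures given vehicle only.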 The note with it: S. cerevisiae sgs1 mgt1 strain, at 50.0 µM, active compounds read high. In short, it runs like this:
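Compounds are added to genetically altered yeast, and growth is compared with cultures given vehicle alone to give percent inhibition.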

The nature of test [4]: NCI Yeast Anticancer Drug Screen. Data for the cln2 rad14 strain (AID 165).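 Note: 0% = growth equal to vehicle treated cultures.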 The note with it: S. cerevisiae cln2 rad14 strain, at 50.0 µM, active compounds read high. In short, it runs like this:
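Yeast carrying cln2 and rad14 alterations (cell cycle control and DNA damage repair) were exposed to compounds. Growth inhibition was measured against vehicle-treated controls.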

Test [5] can be described thus: NCI Yeast Anticancer Drug Screen. Data for the bub3 strain (AID 167). The note with it: S. cerevisiae bub3 mutant strain, at 50.0 µM, active compounds read high. The procedure, abridged:
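In this screen, a yeast mutant lacking normal mitotic checkpoint function is challenged with compound. Relative growth versus vehicle gives the inhibition value.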

Test [6] is described as follows: NCI Yeast Anticancer Drug Screen. Data for the mlh1 rad18 strain (AID 175). As to conditions: S. cerevisiae mlh1 rad18 strain growth inhibition; at 50.0 µM; active compounds read high. In short, it runs like this:
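Growth inhibition of the yeast strain was measured after compound exposure and expressed relative to vehicle-treated controls. The strain carries defined defects in DNA damage repair.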

For `Clc1cccc2c(N3CC3)cnnc12`, the growth inhibition was 17.6% in test [1]; -1.3% in test [2]; -13.3% in test [3]; 1.4% in test [4]; -16.6% in test [5]; -2.55% in test [6].
For `ClCC1CCN(CCc2ccccc2)CC1`, the growth inhibition in test [1] is -5.5%; in test [2], 13.8%; in test [3], 8.65%; in test [4] it was -36.6%; in test [5], -17.8%; in test [6], 9.65%.
Turning to `O=NNc1ncc(Cl)cc1Cl`, the growth inhibition is 4.9% in test [1]; -23.8% in test [2]; -6.05% in test [3]; -4.7% in test [4]; 14.2% in test [5]; 8.65% in test [6].
In the case of `CCOC(=O)CC(=O)C(F)(F)F.CCOC(=O)CC(=O)C(F)(F)F.[Ni]`, the growth inhibition was -21% in test [1]; 14.4% in test [2]; -12.2% in test [3]; 24.4% in test [4]; 12.6% in test [5]; -0.95% in test [6].
Turning to `CC[As](CC)SCC1OC(OC(C)=O)C(OC(C)=O)C(OC(C)=O)C1OC(C)=O` (stereo not drawn), the growth inhibition in test [1] was 99.1% (active); in test [2], 98.5% (active); in test [3] it was 68.2%; in test [4], 99.5% (active); in test [5], 65.8%; in test [6] it was 98.9% (active).
As for `CN(C)CCNC(=O)c1c([N+](=O)[O-])ccc(N(CCCl)CCCl)c1[N+](=O)[O-]`, the growth inhibition in test [1] was 12.7%; in test [2], -11.4%; in test [3] it was -9.9%; in test [4], -27.7%; in test [5], 13.2%; in test [6] it was -2.65%.
Regarding `CC1=C(C)C(=O)C(C)=C(C)C1=O`, the growth inhibition in test [1] is 25.2%; in test [2], 8.7%; in test [3] it was -9.6%; in test [4], -10.7%; in test [5] it was 5.15%; in test [6], 13.2%.
Take `O=C(O)CP(=O)(O)O`: the growth inhibition in test [1] was -19% and 6.2%; in test [2], -8.25% and 10%; in test [3], -21.1% and 1.75%; in test [4] it was -2.2% and -19.4%; in test [5] it was -27.1% and 5.75%; in test [6], 1.2% and -2.65%.
On to `Cc1ccc2nc(NC(=O)C(=O)C3C(=O)NC(=S)NC3=O)sc2c1`, for which the growth inhibition is -2.75% in test [1]; -19.1% in test [2]; 2.85% in test [3]; 2.4% in test [4]; -8.95% in test [5]; -40% in test [6].
Consider `C[CH2][Sn]([CH2]C)([O]C(=O)c1ccc(F)cc1)[O]C(=O)c1ccc(F)cc1`, for which the growth inhibition was 30.5% in test [1]; 17.7% in test [2]; 38.5% in test [3]; 15.1% in test [4]; 15.2% in test [5]; 17.6% in test [6].
`CCC1(O)CC(O)c2c(O)c3c(c(O)c2C1C(=O)OC)C(=O)c1cccc(O)c1C3=O` (stereo not drawn): the growth inhibition in test [1] was 20.8%; in test [2], 39.8%; in test [3], 28.2%; in test [4], 21.8%; in test [5], 14.5%; in test [6], 36.8%.
Regarding `CC1=C(C#N)C2(CCN(C)CC2)C(C#N)=C(C)N1`, the growth inhibition in test [1] is 13.3%; in test [2], 8.75%; in test [3], 3.05%; in test [4] it was -27.9%; in test [5], -3%; in test [6], -4.4%.
Consider `C#CCN1C(=O)CN2C(Cl)(Cl)C2(c2ccccc2)c2cc(Cl)ccc21` (stereo not drawn), for which the growth inhibition in test [1] is 20.1%; in test [2], 16.1%; in test [3] it was -13.4%; in test [4] it was -1.8%; in test [5] it was 3.35%; in test [6], 37.6%.
As to `Cc1ccc([As]=[As]c2ccc(C)cc2N)c(N)c1` (stereo not drawn), the growth inhibition in test [1] is -12.3%; in test [2], -2.8%; in test [3], -3.95%; in test [4], -9.95%; in test [5], 9.05%; in test [6] it was -9.6%.
For the compound `O=C(O)C1CCCC(C(=O)O)[N-]1.O=C(O)C1CCCC(C(=O)O)[N-]1.[Cr+2]` (stereo not drawn), the growth inhibition in test [1] was 31%; in test [2], -3.5%; in test [3], 15.8%; in test [4] it was -14.5%; in test [5] it was -2%; in test [6], 14.3%.
On to `COc1ccc(P2(=S)OC(C)(C)C(C)(C)O2)cc1`, for which the growth inhibition in test [1] was -24.7%; in test [2] it was -16.2%; in test [3] it was -23.7%; in test [4], -51.6%; in test [5], -11.4%; in test [6], -43%.
On to `C[n+]1c[se]cn1`, for which the growth inhibition in test [1] was -2.9%; in test [2], 9.25%; in test [3], -8.2%; in test [4], 1.2%; in test [5], -14.1%; in test [6] it was 0.55%.
As to `CC(C)C(=O)[O-].CC(C)C(=O)[O-].N.N.N.N.[Co+3].[O-][Cl+3]([O-])([O-])[O-]`, the growth inhibition in test [1] was -17.1% and -29.1%; in test [2], 4% and 16.6%; in test [3] it was -54% and -56.5%; in test [4], 9.9% and 23.4%; in test [5] it was -6.75% and -12.6%; in test [6] it was -11.2% and -8.35%.
Consider `COP1(=O)OCC(C)(C)CO1`, for which the growth inhibition in test [1] is 16.4%; in test [2] it was -2.05%; in test [3], 12.7%; in test [4], 13.9%; in test [5], -1.55%; in test [6], 35.8%.
`CN(C)P(=O)(N(C)C)N(C)C`: the growth inhibition in test [1] is 23.2%; in test [2], 6.4%; in test [3] it was -7.05%; in test [4] it was -16.9%; in test [5] it was 23.6%; in test [6] it was 25.1%.
Regarding `CCOc1ccc(P2(=S)SP(=S)(c3ccc(OCC)cc3)S2)cc1` (stereo not drawn), the growth inhibition in test [1] is -11.3%; in test [2], -20.9%; in test [3] it was -13.2%; in test [4], 20%; in test [5] it was 17.1%; in test [6] it was -13.8%.
For the compound `CCOc1ccc(N)cc1`, the growth inhibition in test [1] is -4.65%; in test [2], 10.9%; in test [3], -6.05%; in test [4] it was 5.85%; in test [5], 0.45%; in test [6] it was 8.65%.
Take `COc1ccc2c(c1OC)C[C@@H]1c3c(cc4c(c3-2)OCO4)CCN1C`: the growth inhibition was 21.2% in test [1]; -30.2% in test [2]; -23.6% in test [3]; -14.6% in test [4]; -0.6% in test [5]; -56.5% in test [6].

These data come from PubChem BioAssay (NCI).
